The source of these data is PubChem BioAssay (NCATS).

The conditions of experiment [1]: Ebola virus entry assay, green fluorescence channel.
The conditions of experiment [2]: Ebola virus entry assay, blue channel fluorescence.
The conditions of experiment [3]: Ebola virus entry assay, green fluorescence channel. This is another data set of the same source.
For experiment [4] the following is noted: Ebola virus entry assay, ratio channel readout.
The conditions of experiment [5]: Ebola virus entry assay, blue channel fluorescence. This is another data set of the same source.
For experiment [6] the following is noted: Ebola virus entry assay, ratio channel.
The nature of experiment [7]: qHTS profiling of the MIPE4 collection as inhibitors of Plasmodium falciparum (3D7) proliferation (AID 743344).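 Further: scaled between DMSO vehicle wells and 0.29 µM artemisinin as full inhibition.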 As to conditions: P. falciparum 3D7 in erythrocytes, SYBR Green DNA fluorescence, 72 h; at 28.5 µM (top of the series) unless noted. A digest of the protocol:
(§1)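 Parasite DNA was quantified by SYBR Green I fluorescence (ex 485, em 535 nm) after overnight lysis in saponin/Triton buffer at room temperature. Cultures at 0.3% parasitemia and 2.5% hematocrit were first exposed to compound for 72 h at 37 C; signals were normalised to artemisinin (0.29 uM) and vehicle wells.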
(In qHTS, concentration-response curves come from the screen itself.)

Experiment [8] can be described thus: qHTS profiling of the MIPE4 collection as inhibitors of Plasmodium falciparum (DD2) proliferation (Rep 2) (AID 743346). Particulars: P. falciparum Dd2 in erythrocytes, SYBR Green DNA, 72 h; at 28.5 µM (top of the series) unless noted. An outline of the steps: as §1
Experiment [9] can be described thus: qHTS profiling of the MIPE4 collection as inhibitors of Plasmodium falciparum (HB3) proliferation (AID 743347).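 Further: plate controls were DMSO vehicle wells for no effect and artemisinin wells for full effect.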 Particulars: P. falciparum HB3 in erythrocytes, SYBR Green DNA, 72 h; at 28.5 µM (top of the series) unless noted. An outline of the steps:
as §1

For part of these data: Entries with a potency or affinity are not part of this list. Calls of active or inactive are those of the source.
Wherever efficacy is given: 0% is about no effect.

Take `CC(C)Nc1cccnc1N1CCN(C(=O)c2cc3cc(NS(C)(=O)=O)ccc3[nH]2)CC1`: the efficacy in experiment [1] was -26% (inactive). Further, the compound was classed as inactive in experiment [2], in [3], in experiment [4], in [5] and in experiment [6].
`CCCCNC(=O)NS(=O)(=O)c1ccc(C)cc1`: the efficacy in [1] was -19.2% (inactive). Besides, the result in experiment [2], in [3], in experiment [4], in [5] and in experiment [6] was inactive.
For `Oc1ccc(C2CNCCc3c2cc(O)c(O)c3Cl)cc1` (stereo not drawn), the efficacy in experiment [1] is 16.5% (inactive). The outcome in [2], in [3], in experiment [4], in experiment [5] and in experiment [6] was inactive.
As to `Cc1cccc(Nc2ccccc2C(=O)O)c1C`, the efficacy in experiment [1] was 32.2% (inactive). Also, the outcome in experiment [2], in experiment [3], in [4], in experiment [5] and in [6] was inactive.
Consider `CCCCNc1ccc(C(=O)OCCOCCOCCOCCOCCOCCOCCOCCOCCOC)cc1`, for which the efficacy in experiment [1] was 14% (inactive). Besides, the outcome in experiment [2], in experiment [3], in [4], in experiment [5] and in experiment [6] was inactive.
On to `COC1=CC(=O)C[C@@H](C)[C@]12Oc1c(Cl)c(OC)cc(OC)c1C2=O`, for which, in [1], the efficacy was 30% (inactive). In addition, the compound was classed as inactive in [2], in [3], in experiment [4], in experiment [5] and in experiment [6].
For the compound `CN/C(=C\[N+](=O)[O-])NCCSCc1ccc(CN(C)C)o1`, in experiment [1], the efficacy was -12.5% (inactive). The compound was called inactive in experiment [2], in experiment [3], in [4], in experiment [5] and in experiment [6].
`Cn1cnc([N+](=O)[O-])c1Sc1ncnc2nc[nH]c12`: the efficacy in [1] is 14.5% (inactive). Also, the call in experiment [2], in [3], in experiment [4], in experiment [5] and in [6] was inactive.
Take `CCC(=O)O[C@H]1[C@H](O[C@@H]2[C@@H](C)[C@H](O[C@H]3C[C@@](C)(OC)[C@@H](O)[C@H](C)O3)[C@@H](C)C(=O)O[C@H](CC)[C@@](C)(O)[C@H](O)[C@@H](C)C(=O)[C@H](C)C[C@@]2(C)O)O[C@H](C)C[C@@H]1N(C)C`: the efficacy in experiment [1] is 131% (inactive). For the same compound, the compound was classed as inactive in [2], in experiment [3] and in [4]. Also, the concentration at half-maximal activity (AC50) (as a rule, the concentration giving half of the maximal activity seen) was 14.1 µM (active) in experiment [5] and 11.2 µM (active) in [6].
Take `CC(CN1c2ccccc2Sc2ccccc21)N(C)C` (stereo not drawn): the efficacy in experiment [1] was 81.3% (inactive). For the same compound, the result in experiment [2], in experiment [3] and in [4] was inactive. Besides, the AC50 in [5] is 39.8 µM (active); in [6], 31.6 µM (active).
Turning to `O=C(c1ccccc1)c1ccc2n1CCC2C(=O)O` (stereo not drawn), the efficacy in experiment [1] is 22% (inactive). In addition, the compound was called inactive in experiment [2], in experiment [3], in experiment [4], in [5] and in experiment [6].
Turning to `CC(=O)N(O)CCCCCNC(=O)CCC(=O)N(O)CCCCCNC(=O)CCC(=O)N(O)CCCCCN`, the efficacy in experiment [1] is -19.8% (inactive). The compound was classed as inactive in [2], in experiment [3], in experiment [4], in experiment [5] and in experiment [6].
For the compound `CCOc1ccccc1OCCN[C@H](C)Cc1ccc(OC)c(S(N)(=O)=O)c1`, the efficacy in experiment [1] was -10.5% (inactive). Further, the compound was called inactive in [2], in experiment [3], in [4], in [5] and in experiment [6].
For `C[C@H]1O[C@H](O[C@H]2[C@H](O)[C@@H](O)[C@@H](O[C@H]3[C@H](O)[C@@H](O)[C@H](O)O[C@@H]3CO)O[C@@H]2CO)[C@H](O)[C@@H](O)[C@@H]1N[C@H]1C=C(CO)[C@@H](O)[C@H](O)[C@H]1O`, in experiment [1], the efficacy is 9.72% (inactive). Besides, the outcome in experiment [2], in experiment [3], in experiment [4], in [5] and in [6] was inactive.
On to `CNCCCN1c2ccccc2CCc2ccccc21`, for which the efficacy in experiment [1] was 91.8% (inactive). Moreover, the result in [2], in experiment [3] and in experiment [4] was inactive. The half-maximal activity concentration (AC50) was 10 µM (active) in experiment [5] and 7.94 µM (active) in experiment [6].
As to `CN1C[C@H]2c3ccccc3Oc3ccc(Cl)cc3[C@@H]2C1`, in experiment [1], the efficacy is 60.4% (inactive). The result in experiment [2], in [3] and in [4] was inactive. Also, the half-maximal activity concentration (AC50) was 22.4 µM (active) in experiment [5] and 14.1 µM (active) in [6].
For `COC(=O)[C@H]1[C@H]2C[C@@H]3c4[nH]c5cc(OC)ccc5c4CCN3C[C@H]2C[C@@H](OC(=O)c2cc(OC)c(OC)c(OC)c2)[C@@H]1OC`, in experiment [1], the efficacy is 32.6% (inactive). Moreover, the compound was classed as inactive in experiment [2], in experiment [3] and in [4]. Also, the AC50 in [5] is 31.6 µM (active); in [6] it was 25.1 µM (active).
Regarding `CC[C@H](C)C(=O)O[C@H]1C[C@@H](C)C=C2C=C[C@H](C)[C@H](CC[C@@H]3C[C@@H](O)CC(=O)O3)[C@H]21`, in [1], the efficacy is 16.1% (inactive). Further, the compound was classed as inactive in experiment [2], in [3], in [4], in experiment [5] and in experiment [6].
As for `NC(=O)C(c1ccccc1)(c1ccccc1)[C@@H]1CCN(CCc2ccc3c(c2)CCO3)C1`, the efficacy in experiment [1] is 91.3% (inactive). For the same compound, the compound was classed as inactive in experiment [2], in [3] and in [4]. Further, the values for the AC50 in [5] and in [6] were 39.8 µM (active) and 31.6 µM (active), respectively.
For the compound `CN1CCC(=C2c3ccccc3C=Cc3ccccc32)CC1`, the efficacy in experiment [1] was 67.2% (inactive). The result in experiment [2], in experiment [3] and in [4] was inactive. Further, the AC50 in experiment [5] is 11.2 µM (active); in experiment [6] it was 10 µM (active).
For `Cc1ccccc1C(OCCN(C)C)c1ccccc1` (stereo not drawn), the efficacy in experiment [1] is 62.3% (inactive). Also, the AC50 in experiment [2] was 10 µM (active); in experiment [5] it was 7.94 µM (active); in [6], 8.91 µM (active). For the same compound, the outcome in experiment [3] and in experiment [4] was inactive.
Turning to `O=NN(CCCl)C(=O)NC1CCCCC1`, in experiment [7], the parasite growth, % of DMSO control worked out at 91.7%. In experiment [8], this compound came in with a parasite growth, % of control (lower = inhibition) of 72.9%. This compound registered a growth, % of control in experiment [9] of 74.9%. In experiment [1], the efficacy is -12.9% (inactive). The call in [2], in experiment [3], in [4], in [5] and in experiment [6] was inactive.
As to `CCN(C)C(=O)Oc1cccc([C@H](C)N(C)C)c1`, the parasite growth, % of DMSO control in experiment [7] turned out to be 92%. The compound further showed a parasite growth, % of control (lower = inhibition) in experiment [8] of 69.6%. The same compound yielded a growth, % of control in [9] of 82.1%. The efficacy in [1] was 11.7% (inactive). Moreover, the call in experiment [2], in experiment [3], in [4], in [5] and in [6] was inactive.
Compound `COc1cc2c(c(OC)c1OC)-c1ccc(OC)c(=O)cc1[C@@H](NC(C)=O)CC2` returned a parasite growth, % of DMSO control in experiment [7] of 34.7%. Moreover, the parasite growth, % of control (lower = inhibition) in experiment [8] amounted to 42.5%. In experiment [9], this compound had a growth, % of control of 35.4%. In addition, in experiment [1], the efficacy was -81.3% (inactive). For the same compound, the concentration at half-maximal activity (AC50) in [2] is 0.316 µM (active); in experiment [4], 0.32 µM (active); in [5], 22.4 µM (active); in experiment [6], 0.316 µM (active). Further, in experiment [3], the outcome was inactive.
